We go through ten compounds from PMC7826789 (International Journal of Molecular Sciences, 2021).

Molecules are shown by their SMILES.

The first assay has as its system MAP2K5.
Regarding `Cc1ccc(C(=O)Nc2ccc(Nc3ccnc4cc(-c5ccccn5)ccc34)cc2O)cc1` [GW440146], the Kinases covered result is given as “MAP2K5”.
On the same count and under the same terms, then `COc1cc2ncn(-c3cc(OCC4CCCO4)c(C(N)=O)s3)c2cc1OC` (stereo not shown) [GSK204607], with “MAP2K5”; and `COc1cc2nccc(Nc3ccc(OCc4ccc(NC(C)=O)cc4)cc3)c2cc1OC` [GW440135], with “MAP2K5”; and `COc1cc(Nc2nccc(N3CCC(NC(=O)Nc4cc(C)ccc4C)C3)n2)cc(OC)c1OC` (stereo not shown) [GSK1379762], with “MAP2K5”.

The next assay relates to MAPK10.
Consider `O=C(O)/C=C/C(=O)O.OCCCNc1nccc(-c2c(-c3ccc(F)cc3)nn3cc(C(F)(F)F)ccc23)n1` [GW569293E], for which the Kinases covered result is “MAPK10”.
The same measure, in the same setting: the result for `CCc1nc(-c2cccc(C)c2)c(-c2ccncc2)s1` [TPKI-106] reads “MAPK10”; that for `COC(=O)c1c(-c2ccccc2)c2cc(Br)ccc2c(=O)n1Cc1ccc(S(C)(=O)=O)cc1` [TPKI-100], “MAPK10”; that for `Fc1ccc(-c2nn3ccccc3c2-c2ccncc2)cc1` [GW434756X], “MAPK10”.
For the compound `Nc1nccc(-c2c(-c3ccc(F)cc3)ncn2C2CCN(Cc3ccccc3)CC2)n1` [SB-219980], the Kinases covered entry is on record as “MAPK10”.
Turning to `CCC(=O)c1c(-c2ccccc2)c2cc(Cl)ccc2c(=O)n1Cc1cc(S(C)(=O)=O)n(CC(N)=O)n1` [TPKI-105], the Kinases covered entry was “MAPK10”.
